Source: PubChem BioAssay AID1159580 (chemical genetic matrix, 2015)
Out of some 5,500 compounds screened, about 2,000 (36%) were called active. Not shown: some 18% with an inconclusive outcome. Cut-off read from the data, not from the text of the source: active = normalized growth mostly below about 0.91 (no sharp cut-off); inconclusive = no clear call, values can overlap the other calls; inactive = mostly above about 0.92. This is one part of the list.

Assay: chemical genetic growth profiling, strain panel (AID 1159580);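 note: tested at 20 µM; growth read once vehicle control cultures reached saturation at 30 °C; 1 = growth at the plate median or of vehicle wells; lower values mean less growth of the strain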
Conditions: S. cerevisiae deletion strains, growth OD

Measured: normalized growth

Cc1cccc(C#Cc2ccccc2)n1
inactive: locus YAL040C, strain CLN3, stronger effect = lower value 0.997 | locus YCL061C, strain MRC1 (second series), stronger effect = lower value 0.968 | locus YDR363W, strain ESC2, stronger effect = lower value 1.05 | locus YER002W, strain NOP16, stronger effect = lower value 0.986 | locus YGR078C, strain PAC10, stronger effect = lower value 0.978 | locus YMR263W, strain SAP30, stronger effect = lower value 0.993 | locus YMR307W, strain GAS1, stronger effect = lower value 0.919 | locus YNL128W, strain TEP1, stronger effect = lower value 0.992 | locus YNL175C, strain NOP13, stronger effect = lower value 0.977 | locus YNL197C, strain WHI3, stronger effect = lower value 1 | locus YNL224C, strain SQS1, stronger effect = lower value 1 | locus YNL322C, strain KRE1, stronger effect = lower value 0.976 | locus YOR083W, strain WHI5 (second series), stronger effect = lower value 0.918

CC(C)(CO)C(O)C(=O)NCCCO (stereo not drawn)
inactive: locus YAL021C, strain ccr4, stronger effect = lower value 1 | locus YAL026C, strain drs2, stronger effect = lower value 1.02 | locus YAL030W, strain snc1, stronger effect = lower value 1.02 | locus YBL061C, strain skt5, stronger effect = lower value 1.02 | locus YBR009C, strain hhf1, stronger effect = lower value 1.03 | locus YBR023C, strain chs3, stronger effect = lower value 1.03 | locus YBR171W, strain sec66, stronger effect = lower value 1.03 | locus YBR231C, strain swc5, stronger effect = lower value 1.02 | locus YBR279W, strain paf1, stronger effect = lower value 1.01 | locus YCL011C, strain gbp2, stronger effect = lower value 1.02 | locus YCL016C, strain dcc1, stronger effect = lower value 1.02 | locus YCL061C, strain MRC1, stronger effect = lower value 1.01 | locus YCL069W, strain vba3, stronger effect = lower value 1.01 | locus YCR088W, strain abp1, stronger effect = lower value 1.01 | locus YDL005C, strain med2, stronger effect = lower value 1.01 | locus YDL040C, strain nat1, stronger effect = lower value 1.01 | locus YDR001C, strain nth1, stronger effect = lower value 1.02 | locus YDR069C, strain doa4, stronger effect = lower value 1.02 | locus YDR137W, strain rgp1, stronger effect = lower value 1.03 | locus YDR159W, strain sac3, stronger effect = lower value 1.03 | locus YDR195W, strain ref2 1.01 | locus YDR297W, strain sur2, stronger effect = lower value 1.01 | locus YDR334W, strain swr1, stronger effect = lower value 1.01 | locus YDR335W, strain msn5, stronger effect = lower value 1.01 | locus YDR392W, strain spt3, stronger effect = lower value 1.02 | locus YEL003W, strain gim4, stronger effect = lower value 1.02 | locus YEL037C, strain rad23, stronger effect = lower value 1.01 | locus YEL061C, strain CIN8 (second series), stronger effect = lower value 1.02 | locus YER015W, strain faa2, stronger effect = lower value 1.01 | locus YER016W, strain bim1, stronger effect = lower value 1.02 | locus YER111C, strain swi4, stronger effect = lower value 1.01 | locus YER155C, strain BEM2 (second series), stronger effect = lower value 1.04 | locus YFR010W, strain ubp6, stronger effect = lower value 1.01 | locus YGL167C, strain pmr1, stronger effect = lower value 1.03 | locus YGL173C, strain kem1, stronger effect = lower value 1.02 | locus YGL227W, strain vid30, stronger effect = lower value 1.02 | locus YGL240W, strain doc1, stronger effect = lower value 1.02 | locus YGL253W, strain hxk2, stronger effect = lower value 1.02 | locus YHR013C, strain ard1, stronger effect = lower value 1.03 | locus YHR027C, strain rpn1, stronger effect = lower value 1.02 | locus YHR030C, strain SLT2, stronger effect = lower value 1.02 | locus YHR079C, strain IRE1, stronger effect = lower value 1.01 | locus YHR142W, strain chs7, stronger effect = lower value 1.01 | locus YJL092W, strain hpr5, stronger effect = lower value 1.01 | locus YJL095W, strain BCK1 (second series), stronger effect = lower value 1.01 | locus YJL095W, strain BCK1, stronger effect = lower value 0.995 | locus YJL115W, strain asf1, stronger effect = lower value 1.02 | locus YJL129C, strain trk1, stronger effect = lower value 1.02 | locus YJL154C, strain vps35, stronger effect = lower value 1.01 | locus YJL164C, strain tpk1, stronger effect = lower value 1.02 | locus YJL166W, strain qcr8, stronger effect = lower value 1.02 | locus YJL187C, strain SWE1, stronger effect = lower value 1.01 | locus YJR066W, strain TOR1, stronger effect = lower value 0.964 | locus YKL160W, strain elf1, stronger effect = lower value 1.01 | locus YKR026C, strain gcn3, stronger effect = lower value 0.994 | locus YKR091W, strain srl3, stronger effect = lower value 1.01 | locus YLL001W, strain dnm1, stronger effect = lower value 1.02 | locus YLL026W, stronger effect = lower value 1.02 | locus YLL041C, strain sdh2, stronger effect = lower value 1.02 | locus YLR027C, strain aat2, stronger effect = lower value 1.02 | locus YLR113W, strain HOG1, stronger effect = lower value 0.985 | locus YLR221C, strain rsa3, stronger effect = lower value 1.01 | locus YLR258W, strain gsy2, stronger effect = lower value 1.02 | locus YLR262C, strain YPT6 (second series), stronger effect = lower value 1.02 | locus YLR320W, strain mms22, stronger effect = lower value 1.02 | locus YLR342W, strain FKS1, stronger effect = lower value 1.01 | locus YLR357W, strain rsc2, stronger effect = lower value 1.04 | locus YLR370C, strain arc18, stronger effect = lower value 1.02 | locus YLR384C, strain iki3, stronger effect = lower value 1.02 | locus YML120C, strain ndi1, stronger effect = lower value 1.01 | locus YMR058W, strain fet3, stronger effect = lower value 1.01 | locus YMR125W, strain sto1, stronger effect = lower value 1.03 | locus YMR129W, stronger effect = lower value 1.01 | locus YMR205C, strain PFK2, stronger effect = lower value 1.03 | locus YMR231W, strain pep5, stronger effect = lower value 1.01 | locus YNL071W, strain lat1, stronger effect = lower value 1.02 | locus YNL183C, strain NPR1, stronger effect = lower value 0.954 | locus YNL209W, strain ssb2, stronger effect = lower value 1.01 | locus YNL248C, strain rpa49, stronger effect = lower value 0.992 | locus YNL322C, strain KRE1 (second series), stronger effect = lower value 1.01 | locus YNR049C, strain mso1, stronger effect = lower value 1.01 | locus YOR001W, strain rrp6, stronger effect = lower value 1 | locus YOR070C, strain gyp1, stronger effect = lower value 1.01 | locus YOR080W, strain dia2, stronger effect = lower value 1.02 | locus YOR083W, strain WHI5, stronger effect = lower value 1 | locus YOR106W, strain vam3, stronger effect = lower value 1 | locus YOR231W, strain MKK1, stronger effect = lower value 1.01 | locus YOR265W, strain rbl2, stronger effect = lower value 1.01 | locus YOR270C, strain vph1, stronger effect = lower value 1.03 | locus YOR290C, strain snf2, stronger effect = lower value 1.03 | locus YPL051W, strain arl3, stronger effect = lower value 1.03 | locus YPL078C, strain atp4, stronger effect = lower value 1.01 | locus YPL106C, strain sse1, stronger effect = lower value 1 | locus YPL240C, strain hsp82, stronger effect = lower value 1.01 | locus YPL256C, strain CLN2, stronger effect = lower value 0.994
